LmPK inh = inhibitors of Leishmania mexicana pyruvate kinase; hit rate 0.37% among 290,000; Q27686; AID 1721; Potency, µM (highest dose often 57.5 µM), actives largely listed as inhibitors; purified LmPK, Kinase-Glo ATP luminescence, 1 h
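Purified LmPK (0.1 nM) with 0.5 mM PEP and 0.1 mM ADP in imidazole buffer pH 7.2 with MgCl2/KCl, 1 h at room temperature. ATP formed was read by luciferase luminescence and normalized to no-enzyme and uninhibited controls.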
Shiga inhibitor = inhibitors of Shiga toxin in Vero cells; Vero cells, Shiga toxin protein synthesis inhibition reporter; inhibition, % at 38.7 µM; hit rate 9.2% among 290,000; in the data active = inhibition mostly above about 28%, no sharp cut-off; inactive = mostly below about 43%
Tb PYK inh = inhibitors of Trypanosoma brucei pyruvate kinase. Q57TT1. TbPYK enzyme, Kinase-Glo Plus ATP luminescence, 45 min. Potency, µM (titrated, usually from 76.8 µM), most hits filed as inhibitors. hit rate 0.12% among 410,000; also: nearly all actives have a fitted effect of over 50% in size
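In this concentration-response screen, enzyme-free wells defined baseline while DMSO plates tracked drift. Each reaction combined TbPYK, substrate, compound and 130 uM ADP for 45 min at room temperature. Kinase-Glo Plus luminescence gave the signal.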
Cycloheximide cs = counter-screen hit for Shiga toxin inhibitors, cycloheximide. cell reporter, cycloheximide protein synthesis inhibition counterscreen. hit rate 12% among 300,000. max response, %; in the data active = max response mostly above about 13%, no sharp cut-off; inactive = mostly below about 14%; also: read at 38.3 µM for the half of the compounds with a filed dose
FBPA Giardia inh = inhibitors of Giardia lamblia fructose-1,6-bisphosphate aldolase; A8B2U2; purified Giardia FBPA; Potency, µM (top dose mostly 59.6 µM), hits mostly inhibitors; hit rate 0.71% among 290,000; AID 2451; also: nearly all actives have a fitted effect of over 55% in size
Target sequence (A8B2U2 whole entry, looked up): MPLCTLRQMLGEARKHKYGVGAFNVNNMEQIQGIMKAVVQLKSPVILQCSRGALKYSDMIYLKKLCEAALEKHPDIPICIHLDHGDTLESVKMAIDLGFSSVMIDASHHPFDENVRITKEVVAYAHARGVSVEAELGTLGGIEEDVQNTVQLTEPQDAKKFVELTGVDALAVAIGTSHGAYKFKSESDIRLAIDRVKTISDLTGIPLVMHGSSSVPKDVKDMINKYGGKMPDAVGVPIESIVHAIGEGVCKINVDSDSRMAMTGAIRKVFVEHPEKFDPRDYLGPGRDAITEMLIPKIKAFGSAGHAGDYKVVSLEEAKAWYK
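Giardia FBPA (40 nM reagent) was preincubated 10 min at RT with compound (up to 57.5 uM final), then substrate plus GAPDH/TPI/NAD/arsenate coupling system with diaphorase/resazurin was added; resorufin fluorescence (525/598 nm) was read after 20 min.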
Sm TGR inh = S. mansoni TGR enzyme inhibition; purified TGR, DTNB reduction, TNB absorbance 405 nm; hit rate 3% among 360,000; Potency, µM (titrated, usually from 114 µM), most hits filed as inhibitors; Q962Y6; also: nearly all actives have a fitted effect of over 60% in size
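TGR 20 nM + NADPH 100 uM (dispensed conc.), cpd preinc 15 min RT; start with NADPH (500 uM addition) then DTNB (15 mM addition). Kinetic TNB absorbance, 405 nm filter. Four-parameter Hill fit across titration.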
A number is an active result; – = inactive; ? = inconclusive; · = not tested or not shown; + = active, no number; [ ] = another dose, or the depositor's remark. The sample as a whole holds a higher share of hits than the screen did. Unless noted, calls follow the shape of the dose curve; as a rule, active = well fitted curve in the direction sought with a large enough effect; inconclusive = small, poorly fitted or top-dose-only effect, or another doubt; inactive = no such curve, though single readings can be large; an effect the other way counts as inactive or inconclusive.

SMILES	LmPK inh	Shiga inhibitor	Tb PYK inh	Cycloheximide cs	FBPA Giardia inh	Sm TGR inh
Cc1ccc(NC(=O)CN2C(=O)c3ccccc3Sc3ncccc32)c(C)c1	·	·	–	·	·	–
O=C(Nc1ccc(Cl)cc1)Nc1cccc2nsnc12	–	113.9	–	63.6	–	–
COc1cccc(-n2c(=O)c3c(C)c(C(=O)N(C)C)sc3n(CC(=O)Nc3ccc(C)cc3Cl)c2=O)c1	·	·	–	·	·	–
CCCc1[nH]nc2c1C(c1ccc(O)c(OC)c1)C(C#N)=C(N)O2 (stereo not drawn)	–	–	–	–	–	–
COc1ccc(-c2noc(-c3cc(-c4ccc(F)cc4)n[nH]3)n2)cc1	·	·	–	·	·	–
CCOCC(=O)Nc1cc(C(=O)Nc2ccccc2)ccc1Cl	–	–	–	–	–	–
COc1ccccc1/C=C/C=C(\C#N)C(=O)NC(C)c1ccccc1 (stereo not drawn)	–	–	–	11	–	–
CCCc1ccc2oc(C(=O)N3CCCC3)c(C)c2c1	–	·	–	29.6	–	–
O=C(NCc1cccs1)c1cc(-c2ccccc2)on1	–	118	–	30	–	–
CCn1c(C)nc2cc(N)ccc21	–	–	–	35	?	–
COc1ccc(NC(=S)N(CCCN2CCN(C)CC2)Cc2cccs2)cc1	–	–	–	–	–	–
CC1Cc2cc(S(=O)(=O)NCCc3ccc(Cl)cc3)ccc2N1C(=O)C1CCC1 (stereo not drawn)	·	·	–	·	·	–
COc1cccc(CNC(=O)CSc2n[nH]c(-c3ccccc3Cl)n2)c1OC	·	·	–	·	·	–
CC1(C)CC(=O)C2=C(C1)OC(N)=C(C#N)C2c1ccc[nH]1 (stereo not drawn)	–	–	–	–	–	18µM
Cc1nnc(SCCC(=O)Nc2ccc(F)cc2)s1	–	–	–	–	–	–
CCOc1ccc(C(=O)NCC(c2ccc(Cl)cc2)N2CCCCC2)cc1 (stereo not drawn)	·	·	–	·	·	–
c1ccc2oc(-c3ccc4nc[nH]c4c3)nc2c1	–	75	–	39	–	–
Cc1onc(-c2c(F)cccc2Cl)c1C(=O)O/N=C(\N)c1ccc([N+](=O)[O-])o1	–	36	–	–	–	?
CCOC(=O)c1nn(-c2ccc3c(c2)OCO3)cc1O	–	108	–	43	–	–
FC(F)(F)c1cc(Oc2ccccc2Cl)nc(-c2ccccn2)n1	–	–	–	–	–	–
COc1cccc(NC(=O)CN(C)C(=O)c2ccc3c(c2)S(=O)(=O)N=C2CCCCCN23)c1	·	·	–	·	·	–
COc1cc(C2/C(=C(\O)c3ccc4c(c3)OCCO4)C(=O)C(=O)N2Cc2ccco2)ccc1O (stereo not drawn)	–	–	–	–	·	–
C[C@H]1CN([C@@H](C)CO)C(=O)CCCn2nncc2CO[C@H]1CN(C)C(=O)c1ccc2ccn(C)c2c1	·	·	–	·	·	·
CN(C(=O)c1ccc2c(=O)n3c(nc2c1)CCCCC3)c1ccccc1F	–	–	–	16.9	–	–
O=C(c1ccccc1)c1ccc2nc(-c3ccco3)c(-c3ccco3)nc2c1	–	56	?	36	?	·
SMILES	LmPK inh	Shiga inhibitor	Tb PYK inh	Cycloheximide cs	FBPA Giardia inh	Sm TGR inh
Cc1nc2sc(C(=O)c3ccccc3)c(N)c2c(C)c1C	–	–	–	24	–	–
O=C(N/C(=C/c1ccccc1)C(=O)N1CCCCC1)c1ccccc1	–	51.0	–	96.4	·	–
S=C(Nc1ccc(Cl)cc1Cl)N1CCOCC1	–	–	–	–	–	–
O=C(CSc1cn(Cc2ccccc2)c2ccccc12)Nc1nccs1	–	75.8	–	37.1	–	–
Cc1cc(C(=O)NCCC2=CCCCC2)no1	–	91	–	45	–	–
Cc1cc(C)c2c(c1)/C(=N/NC(=S)Nc1ccc(F)cc1)CCC2	–	–	–	–	–	–
COc1ccc(N(C(=O)c2snc(C(N)=O)c2N)C(C(=O)NCC2CCCO2)c2ccc(C)o2)cc1OC (stereo not drawn)	–	–	–	–	–	–
O=C(CSc1nc2ccccc2o1)Nc1cc(C(F)(F)F)ccc1N1CCOCC1	–	–	–	–	–	–
CC(=O)[C@H]1[C@@H]2C(=O)N(c3cccc(Cl)c3)C(=O)[C@@H]2[C@H]2c3ccccc3C=CN21	–	–	–	–	?	15.8µM
Nc1c(Cl)ncnc1N/N=C/c1ccccn1	–	+	–	24.7	–	?
COc1ccc(-n2nnnc2SCC(=O)Nc2ccc3c(c2)OCCO3)c(OC)c1	–	74	–	46	–	–
CCSc1nnc2c(n1)OC(c1ccc(C)cc1)N(C(C)=O)c1ccccc1-2 (stereo not drawn)	·	·	–	·	·	–
CN1CCCC(OC(=O)c2ccc(C(C)(C)C)cc2)C1 (stereo not drawn)	–	–	–	18	–	–
COc1ccc(OC)c(/C=N/NC(=O)c2[nH]nc3c2CCc2ccccc2-3)c1	–	–	–	–	–	–
Cc1scc(CN2CCN(c3ccccc3F)CC2)c1C	·	·	–	·	·	–
CCC(=O)Nc1ccc(Nc2ccccc2)cc1	–	34	–	16	–	–
c1ccc(CSc2snnc2-c2ccccc2)cc1	–	42	–	44	–	?
CCOc1ncccc1C(=O)OCC(=O)Nc1ccc(-c2nc3ccc(C)cc3s2)cc1	–	127.5	–	76.1	–	–
Cc1oc(-c2cccc(Cl)c2)nc1CSCC(=O)NCc1ccccc1Cl	·	·	–	·	·	–
COc1ccc2cc(-c3[nH]ncc3CN3CCCN(c4ccccc4)CC3)ccc2c1	–	–	–	16	–	–
COc1ccc(CC(=O)O/N=C(\N)c2ccc(C)cc2)cc1	–	118	–	47	–	–
CC(C)NC(=O)c1cnc(N2CCN(c3ccccn3)CC2)c2ccccc12	–	–	–	–	–	–
CC(C=NNC(=O)C(=O)NN=CC(C)=Cc1ccccc1)=Cc1ccccc1	·	·	–	·	·	·
O=C(NCCc1cn2ccccc2n1)c1cc(COc2c(F)cccc2F)on1	–	–	–	17	?	40µM
COc1ccc(NC(=O)C(=O)NCCCO)cc1Cl	–	61.6	–	24.2	–	–
CCOC(=O)N/N=C1/C[C@@H](O)[C@@H](O)[C@@H]2[C@@H]3C(=O)N(c4cccc(Oc5ccccc5)c4)C(=O)[C@H]3CC[C@H]12	·	·	·	·	–[12.9 µM]	·
Cn1nnnc1SCc1nnc(-c2ccccc2Br)o1	–	86	–	33	–	–
COc1cc(OC)c(C2NC(=O)CCC2[N+](=O)[O-])cc1OC (stereo not drawn)	–	–	–	–	–	–
Cc1c(C(=O)OCC(=O)N(C)c2ccccc2)oc2ccccc12	–	50	–	28	–	–

Screening data (PubChem)
